Test results from paper PMC7862700, “An all-to-all approach to the identification of sequence-specific readers for epigenetic DNA modifications on cytosine”.

Assays:
Experiment in all cases: DAPPL (digital affinity profiling via proximity ligation, sequencing); 10 mM Tris-HCl pH 7.5, 50 mM NaCl, 1 mM DTT, 4% glycerol, room temperature, 30 min; GST-TFs on glutathione beads, 16-mer random dsDNA library, 0.1% formaldehyde crosslink after washing; high values mean tight binding
FLI1 = biological target: T1, FLI1 (Homo sapiens, UniProt Q01543 1-452); details: protein: recombinant; tags: N-terminal GST; dsDNA, one strand shown
T1 sequence: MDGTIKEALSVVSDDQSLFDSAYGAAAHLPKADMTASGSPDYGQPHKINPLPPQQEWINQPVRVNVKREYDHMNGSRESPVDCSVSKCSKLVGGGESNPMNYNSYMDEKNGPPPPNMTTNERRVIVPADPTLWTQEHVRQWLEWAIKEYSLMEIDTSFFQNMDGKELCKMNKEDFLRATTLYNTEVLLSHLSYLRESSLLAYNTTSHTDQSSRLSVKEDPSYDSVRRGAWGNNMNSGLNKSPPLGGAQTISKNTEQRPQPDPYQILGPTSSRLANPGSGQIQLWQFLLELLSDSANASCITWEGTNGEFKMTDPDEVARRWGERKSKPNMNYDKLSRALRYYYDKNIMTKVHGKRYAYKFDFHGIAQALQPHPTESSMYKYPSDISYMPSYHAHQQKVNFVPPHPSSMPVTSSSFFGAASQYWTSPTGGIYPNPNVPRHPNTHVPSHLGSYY
How it was run: (§1)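 After expression in yeast as GST fusions, human transcription factors were bound to glutathione beads, DNA-barcoded and mixed with a tag-only sample. The pools were incubated with 200 nmole of a 16-mer random double-stranded DNA library in Tris/NaCl/DTT/glycerol buffer (30 min, room temperature), washed and crosslinked with 0.1% formaldehyde. Proximity ligation with BsaI/T4 ligase ran for 1 h at 37 °C, before PCR amplification and sequencing on an Illumina NextSeq500. Binding signal is a hexamer's read frequency for a factor divided by its frequency for the tag-only sample.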

ELK1 = biological target: T2, ELK1 (Homo sapiens, UniProt P19419 1-428); details: protein: recombinant; tags: N-terminal GST; dsDNA, one strand shown
T2 sequence: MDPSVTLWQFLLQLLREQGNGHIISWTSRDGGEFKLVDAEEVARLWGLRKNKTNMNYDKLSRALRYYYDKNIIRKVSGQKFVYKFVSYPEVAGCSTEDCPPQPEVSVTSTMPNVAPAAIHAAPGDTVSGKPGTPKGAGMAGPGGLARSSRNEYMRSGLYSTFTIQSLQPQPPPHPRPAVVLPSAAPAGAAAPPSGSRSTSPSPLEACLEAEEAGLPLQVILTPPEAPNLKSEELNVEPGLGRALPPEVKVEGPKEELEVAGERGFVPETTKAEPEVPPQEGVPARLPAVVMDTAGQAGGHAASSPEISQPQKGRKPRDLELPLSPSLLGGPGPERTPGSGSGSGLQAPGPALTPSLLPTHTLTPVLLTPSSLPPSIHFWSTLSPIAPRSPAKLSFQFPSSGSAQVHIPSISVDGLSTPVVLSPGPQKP
How it was run: as §1

GABPA = biological target: T3, GABPA (Homo sapiens, UniProt Q06546 1-454); details: protein: recombinant; tags: N-terminal GST; dsDNA, one strand shown
T3 sequence: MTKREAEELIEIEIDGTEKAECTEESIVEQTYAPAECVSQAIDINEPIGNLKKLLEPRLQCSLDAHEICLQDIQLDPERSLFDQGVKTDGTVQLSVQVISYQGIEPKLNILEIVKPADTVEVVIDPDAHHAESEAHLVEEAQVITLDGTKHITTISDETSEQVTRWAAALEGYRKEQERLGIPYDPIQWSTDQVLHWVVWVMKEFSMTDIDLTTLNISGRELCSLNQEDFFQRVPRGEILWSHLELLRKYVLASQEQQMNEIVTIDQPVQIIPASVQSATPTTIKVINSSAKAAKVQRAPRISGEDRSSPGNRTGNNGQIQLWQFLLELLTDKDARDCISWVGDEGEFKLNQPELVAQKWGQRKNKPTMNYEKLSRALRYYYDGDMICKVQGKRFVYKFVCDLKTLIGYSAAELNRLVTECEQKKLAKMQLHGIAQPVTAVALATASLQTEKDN
How it was run: as §1

ELF1 = ELF1 (Homo sapiens, UniProt P32519 1-619); details: protein: recombinant; tags: N-terminal GST; dsDNA, one strand shown
How it was run: as §1

EHF = biological target: T4, EHF (Homo sapiens, UniProt Q9NZC4 1-300); details: protein: recombinant; tags: N-terminal GST; dsDNA, one strand shown
T4 sequence: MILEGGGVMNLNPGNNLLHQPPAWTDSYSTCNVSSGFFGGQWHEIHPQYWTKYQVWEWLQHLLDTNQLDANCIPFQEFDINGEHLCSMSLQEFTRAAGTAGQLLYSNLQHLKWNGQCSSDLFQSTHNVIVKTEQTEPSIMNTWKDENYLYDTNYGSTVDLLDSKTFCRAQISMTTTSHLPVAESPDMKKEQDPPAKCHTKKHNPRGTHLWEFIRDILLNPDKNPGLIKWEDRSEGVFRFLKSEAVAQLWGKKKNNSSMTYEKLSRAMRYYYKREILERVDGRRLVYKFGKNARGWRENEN
How it was run: as §1

ELK3 = biological target: T5, ELK3 (Homo sapiens, UniProt P41970 1-407); details: protein: recombinant; tags: N-terminal GST; dsDNA, one strand shown
T5 sequence: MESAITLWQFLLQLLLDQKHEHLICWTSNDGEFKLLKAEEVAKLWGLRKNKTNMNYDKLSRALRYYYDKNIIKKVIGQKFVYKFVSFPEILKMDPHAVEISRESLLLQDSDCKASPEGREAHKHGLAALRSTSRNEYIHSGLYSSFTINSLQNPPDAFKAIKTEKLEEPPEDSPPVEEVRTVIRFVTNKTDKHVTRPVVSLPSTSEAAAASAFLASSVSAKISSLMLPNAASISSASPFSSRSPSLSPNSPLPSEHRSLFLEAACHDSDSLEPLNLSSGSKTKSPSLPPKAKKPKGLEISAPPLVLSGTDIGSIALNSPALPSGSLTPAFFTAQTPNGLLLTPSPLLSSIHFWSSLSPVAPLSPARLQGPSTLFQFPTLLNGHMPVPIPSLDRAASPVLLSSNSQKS
How it was run: as §1

ETV5 = ETV5 (Homo sapiens, UniProt P41161 1-510); details: protein: recombinant; tags: N-terminal GST; dsDNA, one strand shown
How it was run: as §1

HSF1 = HSF1 (Homo sapiens, UniProt Q00613 1-529); details: protein: recombinant; tags: N-terminal GST; chain copies: 3; dsDNA, one strand shown
How it was run: as §1

SPIC = biological target: T6, SPIC (Homo sapiens, UniProt Q8N5J4 1-248); details: protein: recombinant; tags: N-terminal GST; dsDNA, one strand shown
T6 sequence: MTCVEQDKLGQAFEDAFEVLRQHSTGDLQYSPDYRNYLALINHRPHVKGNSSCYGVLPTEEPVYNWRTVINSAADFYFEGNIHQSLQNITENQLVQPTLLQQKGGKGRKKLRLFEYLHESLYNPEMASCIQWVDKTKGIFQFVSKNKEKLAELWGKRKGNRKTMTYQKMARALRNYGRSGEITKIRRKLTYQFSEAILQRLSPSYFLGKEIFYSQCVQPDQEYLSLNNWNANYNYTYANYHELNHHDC
How it was run: as §1

ELF4 = ELF4 (Homo sapiens, UniProt Q99607 1-663); details: protein: recombinant; tags: N-terminal GST; dsDNA, one strand shown
How it was run: as §1

ELK4 = biological target: T7, ELK4 (Homo sapiens, UniProt P28324-2 1-405); details: protein: recombinant; tags: N-terminal GST; dsDNA, one strand shown
T7 sequence: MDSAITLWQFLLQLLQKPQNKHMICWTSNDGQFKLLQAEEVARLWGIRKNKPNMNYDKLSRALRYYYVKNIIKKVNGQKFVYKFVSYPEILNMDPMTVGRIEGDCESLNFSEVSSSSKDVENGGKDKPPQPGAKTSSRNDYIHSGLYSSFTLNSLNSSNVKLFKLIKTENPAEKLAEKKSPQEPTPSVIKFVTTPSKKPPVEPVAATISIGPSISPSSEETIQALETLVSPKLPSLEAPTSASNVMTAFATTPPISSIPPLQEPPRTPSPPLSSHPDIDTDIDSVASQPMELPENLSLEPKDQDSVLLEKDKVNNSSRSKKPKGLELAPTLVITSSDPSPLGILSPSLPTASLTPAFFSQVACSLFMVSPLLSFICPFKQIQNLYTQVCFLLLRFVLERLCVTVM
How it was run: as §1

ELF3 = biological target: T8, ELF3 (Homo sapiens, UniProt P78545 1-371); details: protein: recombinant; tags: N-terminal GST; dsDNA, one strand shown
T8 sequence: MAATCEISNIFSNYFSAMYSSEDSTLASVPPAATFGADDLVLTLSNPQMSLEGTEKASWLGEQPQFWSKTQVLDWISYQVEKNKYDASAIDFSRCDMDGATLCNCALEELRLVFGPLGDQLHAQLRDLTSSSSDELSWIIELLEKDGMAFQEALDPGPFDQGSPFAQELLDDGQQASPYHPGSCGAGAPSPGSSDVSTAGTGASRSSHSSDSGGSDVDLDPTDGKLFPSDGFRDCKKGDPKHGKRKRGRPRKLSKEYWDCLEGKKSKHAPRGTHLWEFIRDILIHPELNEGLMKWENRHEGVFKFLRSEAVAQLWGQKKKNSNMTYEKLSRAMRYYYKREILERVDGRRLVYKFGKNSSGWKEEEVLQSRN
How it was run: as §1

CRX = CRX (Homo sapiens, UniProt O43186 1-299); details: protein: recombinant; tags: N-terminal GST; dsDNA, one strand shown
How it was run: as §1

ETV1 = ETV1 (Homo sapiens, UniProt P50549 1-477); details: protein: recombinant; tags: N-terminal GST; dsDNA, one strand shown
How it was run: as §1

ELF1, sequence (P32519 whole entry): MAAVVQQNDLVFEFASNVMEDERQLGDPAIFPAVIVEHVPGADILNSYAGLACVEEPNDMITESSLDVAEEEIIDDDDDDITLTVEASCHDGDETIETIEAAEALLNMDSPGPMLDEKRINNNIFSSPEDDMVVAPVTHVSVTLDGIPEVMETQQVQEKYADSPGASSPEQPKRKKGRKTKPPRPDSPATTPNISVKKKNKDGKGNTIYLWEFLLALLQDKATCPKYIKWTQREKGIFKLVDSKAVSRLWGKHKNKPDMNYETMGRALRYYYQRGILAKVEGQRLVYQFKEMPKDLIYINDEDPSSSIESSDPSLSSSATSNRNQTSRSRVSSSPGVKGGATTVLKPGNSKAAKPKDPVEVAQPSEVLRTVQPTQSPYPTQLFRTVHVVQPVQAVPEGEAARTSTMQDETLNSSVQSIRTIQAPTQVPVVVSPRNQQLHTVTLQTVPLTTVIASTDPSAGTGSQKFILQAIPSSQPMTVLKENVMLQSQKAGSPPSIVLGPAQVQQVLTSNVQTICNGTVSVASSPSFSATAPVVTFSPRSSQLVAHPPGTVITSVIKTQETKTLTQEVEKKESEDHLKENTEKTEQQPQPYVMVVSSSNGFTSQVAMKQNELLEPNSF
ETV1, sequence (P50549 whole entry): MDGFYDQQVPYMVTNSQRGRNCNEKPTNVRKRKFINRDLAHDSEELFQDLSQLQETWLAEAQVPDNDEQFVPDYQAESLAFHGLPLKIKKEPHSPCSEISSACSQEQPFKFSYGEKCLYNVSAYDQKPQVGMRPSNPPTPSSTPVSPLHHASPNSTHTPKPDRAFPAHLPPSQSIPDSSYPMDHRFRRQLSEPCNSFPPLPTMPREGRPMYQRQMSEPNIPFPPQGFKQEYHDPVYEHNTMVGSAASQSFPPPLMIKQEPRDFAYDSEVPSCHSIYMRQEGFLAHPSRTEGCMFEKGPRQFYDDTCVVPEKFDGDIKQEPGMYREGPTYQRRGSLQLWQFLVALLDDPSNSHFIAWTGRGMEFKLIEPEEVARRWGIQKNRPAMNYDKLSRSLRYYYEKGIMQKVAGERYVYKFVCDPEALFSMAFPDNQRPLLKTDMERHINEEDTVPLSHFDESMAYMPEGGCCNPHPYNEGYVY
ELF4, sequence (Q99607 whole entry): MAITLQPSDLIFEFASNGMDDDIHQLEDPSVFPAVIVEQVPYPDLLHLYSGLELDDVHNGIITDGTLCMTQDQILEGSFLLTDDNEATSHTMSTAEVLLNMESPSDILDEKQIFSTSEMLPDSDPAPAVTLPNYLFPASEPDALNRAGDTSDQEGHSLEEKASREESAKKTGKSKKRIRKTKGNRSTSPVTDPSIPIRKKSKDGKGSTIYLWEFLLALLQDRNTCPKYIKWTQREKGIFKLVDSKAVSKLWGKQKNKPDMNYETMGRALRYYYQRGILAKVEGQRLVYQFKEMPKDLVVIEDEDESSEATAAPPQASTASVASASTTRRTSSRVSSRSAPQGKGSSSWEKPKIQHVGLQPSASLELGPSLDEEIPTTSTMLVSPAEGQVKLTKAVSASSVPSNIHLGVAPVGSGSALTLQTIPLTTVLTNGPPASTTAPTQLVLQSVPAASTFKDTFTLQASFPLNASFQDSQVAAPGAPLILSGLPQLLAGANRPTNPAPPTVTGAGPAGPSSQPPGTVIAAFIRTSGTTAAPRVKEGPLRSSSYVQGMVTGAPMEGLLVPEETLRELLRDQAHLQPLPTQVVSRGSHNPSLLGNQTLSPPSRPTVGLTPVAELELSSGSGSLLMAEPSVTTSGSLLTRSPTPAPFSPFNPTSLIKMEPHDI
ETV5, sequence (P41161 whole entry): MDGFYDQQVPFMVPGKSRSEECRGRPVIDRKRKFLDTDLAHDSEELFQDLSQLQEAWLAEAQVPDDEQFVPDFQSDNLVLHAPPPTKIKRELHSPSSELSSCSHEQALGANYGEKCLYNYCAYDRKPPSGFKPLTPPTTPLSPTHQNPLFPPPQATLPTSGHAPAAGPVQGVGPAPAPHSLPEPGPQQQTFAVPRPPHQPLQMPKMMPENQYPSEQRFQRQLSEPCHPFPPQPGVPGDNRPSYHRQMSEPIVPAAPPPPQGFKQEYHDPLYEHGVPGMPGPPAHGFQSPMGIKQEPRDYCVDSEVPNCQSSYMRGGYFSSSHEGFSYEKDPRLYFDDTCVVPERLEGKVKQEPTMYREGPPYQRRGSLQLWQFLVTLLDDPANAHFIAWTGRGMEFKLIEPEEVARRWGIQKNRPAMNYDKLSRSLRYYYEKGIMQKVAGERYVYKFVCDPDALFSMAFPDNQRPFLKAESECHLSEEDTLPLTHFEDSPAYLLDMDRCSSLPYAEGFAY
CRX, sequence (O43186 whole entry): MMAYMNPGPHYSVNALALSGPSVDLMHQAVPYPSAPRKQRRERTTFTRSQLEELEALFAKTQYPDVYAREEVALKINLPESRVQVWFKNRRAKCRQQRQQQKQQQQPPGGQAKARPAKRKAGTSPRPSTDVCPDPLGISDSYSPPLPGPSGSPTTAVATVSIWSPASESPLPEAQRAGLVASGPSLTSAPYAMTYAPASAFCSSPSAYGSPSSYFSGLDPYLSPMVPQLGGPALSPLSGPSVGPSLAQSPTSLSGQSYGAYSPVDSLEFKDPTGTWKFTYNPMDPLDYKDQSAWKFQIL
HSF1, sequence (Q00613 whole entry): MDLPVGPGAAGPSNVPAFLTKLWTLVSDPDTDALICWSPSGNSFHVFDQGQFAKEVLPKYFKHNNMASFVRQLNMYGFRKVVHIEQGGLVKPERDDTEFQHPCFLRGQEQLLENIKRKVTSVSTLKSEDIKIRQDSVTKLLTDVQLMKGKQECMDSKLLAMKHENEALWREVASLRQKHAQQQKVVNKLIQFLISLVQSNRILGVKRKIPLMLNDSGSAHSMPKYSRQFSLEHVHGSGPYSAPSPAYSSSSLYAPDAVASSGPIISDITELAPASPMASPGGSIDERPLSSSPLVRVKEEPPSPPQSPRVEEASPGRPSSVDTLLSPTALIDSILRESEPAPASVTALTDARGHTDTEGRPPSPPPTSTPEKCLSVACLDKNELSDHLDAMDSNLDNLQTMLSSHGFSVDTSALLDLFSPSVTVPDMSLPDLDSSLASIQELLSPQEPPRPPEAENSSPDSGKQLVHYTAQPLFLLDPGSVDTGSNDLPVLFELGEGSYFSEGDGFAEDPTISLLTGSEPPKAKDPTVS

Sequence: TAGCGA
- binding signal (FLI1): 1.1 fold enrichment (6-mer frequency, TF over GST control)
- binding signal (ELK1): 1.01 fold enrichment (6-mer frequency, TF over GST control)
- binding signal (GABPA): 1.18 fold enrichment (6-mer frequency, TF over GST control)
- binding signal (ELF1): 1.03 fold enrichment (6-mer frequency, TF over GST control)
- binding signal (EHF): 1.03 fold enrichment (6-mer frequency, TF over GST control)
- binding signal (ELK3): 1.08 fold enrichment (6-mer frequency, TF over GST control)
- binding signal (ETV5): 1.08 fold enrichment (6-mer frequency, TF over GST control)
- binding signal (HSF1): 1.22 fold enrichment (6-mer frequency, TF over GST control)
- binding signal (SPIC): 1.08 fold enrichment (6-mer frequency, TF over GST control)
- binding signal (ELF4): 1.04 fold enrichment (6-mer frequency, TF over GST control)
- binding signal (ELK4): 1.05 fold enrichment (6-mer frequency, TF over GST control)
- binding signal (ELF3): 1.2 fold enrichment (6-mer frequency, TF over GST control)
- binding signal (CRX): 1.24 fold enrichment (6-mer frequency, TF over GST control)
- binding signal (ETV1): 1.07 fold enrichment (6-mer frequency, TF over GST control)
